# ChEMBL document CHEMBL2218924, “A broad activity screen in support of a chemogenomic map for kinase signalling research and drug discovery” (Biochem J, 2013)
# Columns and labels:
# [1] = molecular target: Serine/threonine-protein kinase WNK2 (Homo sapiens) (UniProt Q9Y3S1); conditions: at 10 µM
# [2] = molecular target: Serine/threonine-protein kinase WNK3 (Homo sapiens) (UniProt Q9BYP7); conditions: at 1 µM
# [3] = molecular target: Serine/threonine-protein kinase WNK3 (Homo sapiens) (UniProt Q9BYP7); conditions: at 10 µM
# [4] = molecular target: Tyrosine-protein kinase Yes (Homo sapiens) (UniProt P07947); conditions: at 1 µM
# [5] = molecular target: Tyrosine-protein kinase Yes (Homo sapiens) (UniProt P07947); conditions: at 10 µM
# [6] = molecular target: Death-associated protein kinase 3 (Homo sapiens) (UniProt O43293); conditions: at 10 µM
# [7] = molecular target: Serine/threonine-protein kinase mTOR (Homo sapiens) (UniProt P42345); conditions: at 1 µM
# [8] = molecular target: Serine/threonine-protein kinase mTOR (Homo sapiens) (UniProt P42345); conditions: at 10 µM
# [9] = molecular target: T1, Tyrosine-protein kinase ZAP-70 (Homo sapiens) (UniProt P43403); conditions: at 1 µM
# T1 sequence (whole entry): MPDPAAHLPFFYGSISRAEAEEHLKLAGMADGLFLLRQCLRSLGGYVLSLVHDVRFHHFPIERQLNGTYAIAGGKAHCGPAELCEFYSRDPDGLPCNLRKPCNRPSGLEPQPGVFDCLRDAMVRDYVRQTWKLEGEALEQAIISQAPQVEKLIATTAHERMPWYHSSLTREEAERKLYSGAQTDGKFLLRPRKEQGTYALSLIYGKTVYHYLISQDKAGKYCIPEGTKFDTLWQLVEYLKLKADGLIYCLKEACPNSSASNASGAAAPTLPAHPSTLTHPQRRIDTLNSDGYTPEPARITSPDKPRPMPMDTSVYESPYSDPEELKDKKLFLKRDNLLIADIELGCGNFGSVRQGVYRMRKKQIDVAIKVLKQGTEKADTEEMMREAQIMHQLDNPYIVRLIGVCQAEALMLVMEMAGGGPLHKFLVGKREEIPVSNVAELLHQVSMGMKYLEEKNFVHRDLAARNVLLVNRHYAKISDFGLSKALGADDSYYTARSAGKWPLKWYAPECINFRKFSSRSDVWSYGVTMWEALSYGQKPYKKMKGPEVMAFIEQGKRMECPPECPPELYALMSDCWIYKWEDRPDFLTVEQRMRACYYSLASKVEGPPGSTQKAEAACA
# [10] = molecular target: Death-associated protein kinase 3 (Homo sapiens) (UniProt O43293); conditions: at 1 µM
# [11] = molecular target: RAF proto-oncogene serine/threonine-protein kinase (Homo sapiens) (UniProt P04049); conditions: at 1 µM
# [12] = molecular target: RAF proto-oncogene serine/threonine-protein kinase (Homo sapiens) (UniProt P04049); conditions: at 10 µM
# [13] = molecular target: Mast/stem cell growth factor receptor Kit (Homo sapiens) (UniProt P10721); conditions: at 1 µM
# [14] = molecular target: Mast/stem cell growth factor receptor Kit (Homo sapiens) (UniProt P10721); conditions: at 10 µM
# [15] = molecular target: Proto-oncogene tyrosine-protein kinase Src (Homo sapiens) (UniProt P12931); conditions: at 1 µM
# [16] = molecular target: Proto-oncogene tyrosine-protein kinase Src (Homo sapiens) (UniProt P12931); conditions: at 10 µM
# [17] = molecular target: Serine/threonine-protein kinase mTOR (Homo sapiens) (UniProt P42345); conditions: at 1 µM; remark: listed apart in the source
# [18] = molecular target: Serine/threonine-protein kinase mTOR (Homo sapiens) (UniProt P42345); conditions: at 10 µM; remark: listed apart in the source
# Death-associated protein kinase 3 (Homo sapiens), sequence (O43293 whole entry, looked up): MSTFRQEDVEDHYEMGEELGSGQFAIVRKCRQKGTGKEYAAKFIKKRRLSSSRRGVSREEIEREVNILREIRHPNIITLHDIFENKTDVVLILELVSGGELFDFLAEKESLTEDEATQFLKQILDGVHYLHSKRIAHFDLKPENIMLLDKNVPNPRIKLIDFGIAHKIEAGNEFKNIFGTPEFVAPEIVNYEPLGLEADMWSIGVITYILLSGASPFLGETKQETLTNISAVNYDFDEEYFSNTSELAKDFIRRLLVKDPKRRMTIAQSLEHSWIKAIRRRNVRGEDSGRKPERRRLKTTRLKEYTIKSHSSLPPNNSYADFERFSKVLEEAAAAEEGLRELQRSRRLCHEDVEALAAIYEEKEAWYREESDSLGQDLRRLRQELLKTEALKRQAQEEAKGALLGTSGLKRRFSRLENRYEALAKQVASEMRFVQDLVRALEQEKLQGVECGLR
# Mast/stem cell growth factor receptor Kit (Homo sapiens), sequence (P10721 whole entry): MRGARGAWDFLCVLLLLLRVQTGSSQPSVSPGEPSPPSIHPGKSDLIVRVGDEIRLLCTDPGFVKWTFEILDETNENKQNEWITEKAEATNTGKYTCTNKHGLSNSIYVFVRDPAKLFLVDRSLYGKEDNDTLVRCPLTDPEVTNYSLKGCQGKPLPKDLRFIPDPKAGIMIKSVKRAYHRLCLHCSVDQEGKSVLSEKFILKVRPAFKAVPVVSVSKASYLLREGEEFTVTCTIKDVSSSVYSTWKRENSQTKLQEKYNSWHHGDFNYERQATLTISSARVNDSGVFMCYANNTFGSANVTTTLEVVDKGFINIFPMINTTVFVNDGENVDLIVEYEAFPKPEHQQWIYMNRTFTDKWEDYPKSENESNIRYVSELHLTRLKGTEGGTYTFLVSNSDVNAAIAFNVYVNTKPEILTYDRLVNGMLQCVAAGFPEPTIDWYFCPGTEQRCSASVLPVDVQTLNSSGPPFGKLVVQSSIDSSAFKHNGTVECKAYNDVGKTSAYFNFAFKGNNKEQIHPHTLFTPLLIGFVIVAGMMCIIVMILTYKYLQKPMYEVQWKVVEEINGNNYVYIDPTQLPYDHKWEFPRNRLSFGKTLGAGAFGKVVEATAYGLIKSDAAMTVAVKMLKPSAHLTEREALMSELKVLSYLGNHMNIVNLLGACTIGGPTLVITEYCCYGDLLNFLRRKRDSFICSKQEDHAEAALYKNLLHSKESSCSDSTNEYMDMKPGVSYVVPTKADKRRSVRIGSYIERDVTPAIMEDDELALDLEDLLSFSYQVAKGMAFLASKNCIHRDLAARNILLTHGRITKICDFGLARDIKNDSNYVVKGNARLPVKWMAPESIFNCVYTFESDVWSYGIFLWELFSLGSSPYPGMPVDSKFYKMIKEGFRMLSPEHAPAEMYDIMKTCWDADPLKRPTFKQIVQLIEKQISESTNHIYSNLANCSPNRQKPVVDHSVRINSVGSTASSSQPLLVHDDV
# RAF proto-oncogene serine/threonine-protein kinase (Homo sapiens), sequence (P04049 whole entry): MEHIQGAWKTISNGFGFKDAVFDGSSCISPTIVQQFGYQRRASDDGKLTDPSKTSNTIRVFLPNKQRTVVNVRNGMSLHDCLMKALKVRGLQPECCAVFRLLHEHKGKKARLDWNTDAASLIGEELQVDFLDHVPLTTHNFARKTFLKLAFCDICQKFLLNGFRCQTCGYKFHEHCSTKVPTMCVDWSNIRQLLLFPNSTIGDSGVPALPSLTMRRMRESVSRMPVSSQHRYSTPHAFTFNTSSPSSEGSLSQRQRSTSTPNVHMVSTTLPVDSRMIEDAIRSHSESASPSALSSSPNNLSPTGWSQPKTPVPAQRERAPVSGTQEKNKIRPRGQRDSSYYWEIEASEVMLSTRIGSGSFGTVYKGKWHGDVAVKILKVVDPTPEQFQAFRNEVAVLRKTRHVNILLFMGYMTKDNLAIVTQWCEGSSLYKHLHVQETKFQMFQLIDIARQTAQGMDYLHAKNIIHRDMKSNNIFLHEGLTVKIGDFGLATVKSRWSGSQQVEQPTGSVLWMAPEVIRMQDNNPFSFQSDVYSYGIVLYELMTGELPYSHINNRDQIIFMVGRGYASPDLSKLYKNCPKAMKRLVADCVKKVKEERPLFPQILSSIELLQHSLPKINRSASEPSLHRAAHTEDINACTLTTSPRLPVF
# Tyrosine-protein kinase Yes (Homo sapiens), sequence (P07947 2-543 limits assumed): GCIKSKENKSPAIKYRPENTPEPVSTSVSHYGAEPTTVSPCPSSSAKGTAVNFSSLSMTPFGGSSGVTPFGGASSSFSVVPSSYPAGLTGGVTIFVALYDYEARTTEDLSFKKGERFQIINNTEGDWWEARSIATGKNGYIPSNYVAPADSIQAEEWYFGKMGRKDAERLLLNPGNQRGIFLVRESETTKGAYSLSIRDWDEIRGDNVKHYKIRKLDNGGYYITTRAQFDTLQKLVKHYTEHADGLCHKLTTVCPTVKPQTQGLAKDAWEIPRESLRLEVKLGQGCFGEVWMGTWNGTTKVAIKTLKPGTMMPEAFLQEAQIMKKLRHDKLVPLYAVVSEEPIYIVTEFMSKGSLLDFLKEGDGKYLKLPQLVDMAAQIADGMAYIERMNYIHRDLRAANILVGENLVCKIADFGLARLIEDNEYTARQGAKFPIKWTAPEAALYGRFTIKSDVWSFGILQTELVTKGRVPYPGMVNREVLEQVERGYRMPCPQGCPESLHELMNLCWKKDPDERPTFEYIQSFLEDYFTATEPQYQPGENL
# Serine/threonine-protein kinase WNK2 (Homo sapiens), sequence (Q9Y3S1 whole entry): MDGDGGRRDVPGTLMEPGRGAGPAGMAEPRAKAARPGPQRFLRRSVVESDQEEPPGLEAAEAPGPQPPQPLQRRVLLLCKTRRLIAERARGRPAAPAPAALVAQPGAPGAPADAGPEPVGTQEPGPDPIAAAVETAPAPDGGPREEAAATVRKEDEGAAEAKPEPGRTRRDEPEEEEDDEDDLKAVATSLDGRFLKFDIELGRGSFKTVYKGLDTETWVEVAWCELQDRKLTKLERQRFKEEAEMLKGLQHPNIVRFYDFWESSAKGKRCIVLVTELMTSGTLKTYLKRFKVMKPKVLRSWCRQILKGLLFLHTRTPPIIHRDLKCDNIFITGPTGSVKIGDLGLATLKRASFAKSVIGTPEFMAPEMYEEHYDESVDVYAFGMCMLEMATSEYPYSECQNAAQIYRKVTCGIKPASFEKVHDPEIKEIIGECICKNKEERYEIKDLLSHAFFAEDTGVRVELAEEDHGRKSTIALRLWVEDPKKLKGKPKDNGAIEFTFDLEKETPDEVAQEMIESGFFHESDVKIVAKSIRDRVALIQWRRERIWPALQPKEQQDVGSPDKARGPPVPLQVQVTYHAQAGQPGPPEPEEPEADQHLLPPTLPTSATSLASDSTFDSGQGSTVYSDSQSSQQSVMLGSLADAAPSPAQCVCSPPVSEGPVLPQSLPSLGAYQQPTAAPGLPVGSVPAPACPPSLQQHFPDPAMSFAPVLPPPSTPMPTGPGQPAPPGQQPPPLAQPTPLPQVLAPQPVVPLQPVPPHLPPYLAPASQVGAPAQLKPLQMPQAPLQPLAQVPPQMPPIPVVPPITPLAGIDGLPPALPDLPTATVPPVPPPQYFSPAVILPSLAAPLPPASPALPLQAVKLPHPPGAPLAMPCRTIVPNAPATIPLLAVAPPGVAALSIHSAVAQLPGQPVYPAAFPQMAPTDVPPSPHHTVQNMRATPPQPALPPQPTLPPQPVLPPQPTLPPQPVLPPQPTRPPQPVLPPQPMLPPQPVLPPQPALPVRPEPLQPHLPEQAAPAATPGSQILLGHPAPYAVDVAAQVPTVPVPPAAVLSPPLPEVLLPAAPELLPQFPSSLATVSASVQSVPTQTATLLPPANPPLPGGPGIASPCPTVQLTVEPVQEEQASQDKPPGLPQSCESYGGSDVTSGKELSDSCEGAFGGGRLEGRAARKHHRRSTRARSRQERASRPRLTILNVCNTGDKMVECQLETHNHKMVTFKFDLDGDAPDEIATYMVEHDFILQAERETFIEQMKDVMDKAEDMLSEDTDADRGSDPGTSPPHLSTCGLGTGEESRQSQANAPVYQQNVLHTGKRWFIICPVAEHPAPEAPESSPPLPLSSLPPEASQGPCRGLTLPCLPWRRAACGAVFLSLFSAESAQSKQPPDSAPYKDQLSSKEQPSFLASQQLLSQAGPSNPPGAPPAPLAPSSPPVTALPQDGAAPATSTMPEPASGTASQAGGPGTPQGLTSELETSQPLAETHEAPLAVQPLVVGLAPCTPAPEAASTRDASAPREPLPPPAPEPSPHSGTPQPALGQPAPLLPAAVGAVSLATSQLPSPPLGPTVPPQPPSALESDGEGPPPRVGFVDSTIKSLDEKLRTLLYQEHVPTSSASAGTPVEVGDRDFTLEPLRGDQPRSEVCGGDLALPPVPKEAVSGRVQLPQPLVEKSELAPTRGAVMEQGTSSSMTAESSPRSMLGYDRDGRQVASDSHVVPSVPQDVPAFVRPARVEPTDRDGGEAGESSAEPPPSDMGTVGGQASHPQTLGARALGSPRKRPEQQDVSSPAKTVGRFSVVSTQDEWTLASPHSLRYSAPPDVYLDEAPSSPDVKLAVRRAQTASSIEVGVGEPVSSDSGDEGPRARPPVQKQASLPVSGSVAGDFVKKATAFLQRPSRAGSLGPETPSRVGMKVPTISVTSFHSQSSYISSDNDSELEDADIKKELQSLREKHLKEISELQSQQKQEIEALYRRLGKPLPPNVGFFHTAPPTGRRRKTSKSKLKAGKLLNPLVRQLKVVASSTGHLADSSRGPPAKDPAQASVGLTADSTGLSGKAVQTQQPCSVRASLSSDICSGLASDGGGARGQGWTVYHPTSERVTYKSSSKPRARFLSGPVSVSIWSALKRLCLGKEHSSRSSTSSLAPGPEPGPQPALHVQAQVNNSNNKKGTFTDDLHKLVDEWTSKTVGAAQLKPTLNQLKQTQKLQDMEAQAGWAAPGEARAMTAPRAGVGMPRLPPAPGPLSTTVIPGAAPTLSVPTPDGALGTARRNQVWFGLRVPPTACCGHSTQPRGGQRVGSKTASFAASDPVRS
SMILES,residual activity [1] [%],residual activity [2],residual activity [3] [%],residual activity [4] [%],residual activity [5] [%],residual activity [6] [%],residual activity [7] [%],residual activity [8] [%],residual activity [9] [%],residual activity [10] [%],residual activity [11] [%],residual activity [12] [%],residual activity [13] [%],residual activity [14] [%],residual activity [15] [%],residual activity [16] [%],residual activity [17] [%],residual activity [18] [%]
N#C/C(=C1/Nc2ccccc2S1)c1ccnc(NCCc2cccnc2)n1,28,73% (inactive),39,113,48,76,89,62,,,,,,,,,,
CC(C)(C)n1nc(Cc2cccc3ccccc23)c2c(N)ncnc21,66,95% (inactive),72,5,0,113,98,97,97,99,27,3,113,77,63,24,120,87
COc1cc2nccc(Oc3ccc(NC(=S)NC(=O)c4ccccc4C)cc3)c2cc1OC,43,82% (inactive),49,15,3,,,,94,,65,73,28,3,32,7,,
Cn1sc(=O)n(Cc2ccccc2)c1=O,88,99% (inactive),79,,,97,,,98,87,71,73,100,85,,92,,
NC(=O)Nc1sc(-c2ccc(F)cc2)cc1C(N)=O,68,81% (inactive),75,38,4,50,114,92,96,85,54,19,56,4,54,10,,
O=c1cc(N2CCNCC2)oc2c(-c3ccccc3)cccc12,80,133% (inactive),98,,91,99,90,99,103,,88,87,97,95,94,99,76,90
Nc1ncnc2c1c(-c1ccc(Oc3ccccc3)cc1)cn2C1CCCC1,42,91% (inactive),52,0,0,112,99,104,102,103,44,18,36,1,5,-1,97,98
O=C1NC(=O)c2c1c1c3ccccc3[nH]c1n1cncc21,43,74% (inactive),45,90,59,30,75,71,97,27,68,60,11,10,100,64,86,76
O=C(c1cc2cc(O)ccc2[nH]1)c1cc2cc(O)ccc2[nH]1,35,,44,6,0,49,,,127,,76,72,33,5,28,3,,
CN(C)S(=O)(=O)c1ccc2c(c1)/C(=C/c1cc3c([nH]1)CCCC3)C(=O)N2,89,100% (inactive),89,12,6,100,,,114,94,91,91,29,28,31,35,,
Oc1cccc(-c2nc(N3CCOCC3)c3oc4ncccc4c3n2)c1,93,119% (inactive),,,93,,49,35,,,81,91,118,100,91,94,-12,7
O=C1Nc2ccccc2/C1=C\c1c(Cl)[nH]c2ccccc12,61,,64,,,,118,,,,85,41,,48,,,,
